In PubChem BioAssay (NCATS):
Inconclusive results are not listed. Activity calls are given as the source filed them. Unless noted, the call rests on the fitted dose curve; in most records, active means well fitted curve in the direction sought with a large enough effect; inconclusive means small, poorly fitted or top-dose-only effect, or another doubt; inactive means no such curve, though single readings can be large; an effect the other way counts as inactive or inconclusive.

Key:
[1] = molecular target: Glucocorticoid receptor (Homo sapiens) (UniProt P04150); assay: GR-GFP Redistribution (AID 450;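 active means compounds whose dose series gives a full or clear partial fitted curve of increased nuclear translocation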; further: potency means the concentration at half of the fitted maximal effect); settings: U2OS GR-GFP nuclear translocation, laser cytometry, 2 h
[2] = molecular target: Glucocorticoid receptor (Homo sapiens) (UniProt P04150); assay: GR-EFC Redistribution (AID 451; calls by dose curve; further: potency means the concentration at half of the fitted maximal effect); settings: CHO-K1 GR-EFC translocation, beta-gal luminescence, 2 h
In short: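 CHO-K1 cells expressing nuclear EA and GR-ED fragments of b-gal; compounds titrated up to 46 uM final, 2 h at 37 C. GR nuclear translocation read as complemented b-gal luminescence after 1 h RT detection.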

[3] = molecular target: Mitogen-activated protein kinase 10 (Mus musculus) (UniProt Q61831); assay: JNK3 AlphaScreen Assay (AID 530; active means well fitted curve in either direction with a large enough effect, not every such curve was filed as active;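 further: kinase came from lysate of stimulated human HepG2 cells; signal reports phosphorylation of biotinylated GST-cJun 1-79 at Ser73 with 10 µM ATP; on the % scale 0 is the no-effect control and ±100 the full control effect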)
In short: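 Pre-activated (IL-1β/TNFα) JNK3 in HepG2 lysates phosphorylates biotin-GST-cJun(1-79), 10 uM ATP; anti-phospho-cJun(Ser73) AlphaScreen read at room temperature, pH 7.6 Tris buffer. Compounds pre-incubated 15 min as titrations.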

[4] = molecular target: 3',5'-cyclic-AMP phosphodiesterase 4B (Homo sapiens) (UniProt Q07343); assay: qHTS Assay for Inhibitors of PDE-IV (AID 607; active means well fitted activation curve with a large enough effect in the main read-out, with a control signal flat, not every such curve was filed as active; further: % of control where 0% means no effect)
In short: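 Live HEK293 cells with a modified cyclic nucleotide-gated (CNG) channel report intracellular cAMP via membrane-potential dye fluorescence (ex 535/em 590 nm). Endogenous PDE-IV was targeted. Compounds were tested at up to 22.9 uM final; RO 20-1724 100 uM served as control.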

[5] = molecular target: Ubiquitin carboxyl-terminal hydrolase 1 (Homo sapiens) (UniProt O94782); assay: Inhibitors of USP1/UAF1: Pilot qHTS (AID 504865); further: nearly all actives have a fitted effect of over 35% in size; further: potency means the concentration at half of the fitted maximal effect
In short: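 USP1/UAF1 complex at 1 nM preincubated 15 min at room temperature with compound, then Ub-Rho substrate added at 150 nM final. Fluorescence (480/540 nm) read kinetically in 50 mM HEPES pH 7.8, 0.5 mM EDTA, 1 mM TCEP, 0.1 mg/ml BSA, 0.01% Tween-20.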

[6] = molecular target: DNA dC->dU-editing enzyme APOBEC-3G (Homo sapiens) (UniProt Q9HC16); assay: qHTS for inhibitors of Vif-A3G interactions: Validation (AID 588379); further: 0% is about no effect
In short: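 HeLa cells stably expressing Vif and A3G-eYFP, 700 cells/well, incubated overnight at 37 deg C, then exposed to compound overnight at 37 deg C. Inhibition of Vif-mediated degradation read as increased yellow fluorescence (Ex 488/Em 500-530) by laser-scanning cytometry.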

[7] = tested on: Zika virus NS2B-NS3 protease; assay: Primary screen GU AMC qHTS for Zika virus inhibitors (AID 1347154); further: nearly all actives have a fitted effect of over 70% in size; further: potency means the concentration at half of the fitted maximal effect;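 on activity change, negative = inhibition: 0% = no-inhibitor control and -100% = no-enzyme control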
In short: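 Unlinked Zika NS2B hydrophilic domain–NS3 protease complex at 25 nM in 10 mM Tris-HCl pH 8.0, 0.01% Tween 20, with an AMC peptide substrate. Fluorescence change (340/450 nm) over 15 min at room temperature, normalized to controls, fitted to 4-parameter Hill.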

[8] = molecular target: Cytochrome P450 1A2 (Homo sapiens) (UniProt P05177); assay: p450-cyp1a2 (AID 410; calls by dose curve; further: potency means the concentration at half of the fitted maximal effect;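 on activity change, negative = inhibition: -100% = full effect of reference inhibitor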)
In short: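 20nM CYP1A2 with 100uM Luciferin-ME (at Km) in 100mM KPO4; compound preincubated 10 min, NADPH regeneration added, 60 min at room temperature. Luciferin quantified by luminescence after detection reagent; normalized to 57 uM furafylline.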

[9] = molecular target: Cytochrome P450 3A4 (Homo sapiens) (UniProt P08684); assay: qHTS Assay for Activators of Cytochrome P450 3A4 (AID 885); further: nearly all actives have a fitted effect of over 65% in size
In short: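 Quantitative HTS format: compounds preincubated with 20nM human CYP3A4 and Luciferin-PPXE substrate at KM, reaction started by NADPH regeneration, stopped after 60 min, luciferase luminescence read 20 min later.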

[10] = molecular target: Cytochrome P450 2D6 (Homo sapiens) (UniProt P10635); assay: qHTS Assay for Inhibitors and Substrates of Cytochrome P450 2D6 (AID 891); further: nearly all actives have a fitted effect of over 60% in size; further: potency means the concentration at half of the fitted maximal effect
In short: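 Human CYP2D6 (5 nM) with 30 uM Luciferin-ME EGE (at Km) in 100 mM KPO4, compound preincubated 10 min, then NADPH regeneration system for 60 min at room temperature. Luciferin read by luminescence; normalized to 1.43 uM quinidine.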

[11] = molecular target: Cytochrome P450 2C19 (Homo sapiens) (UniProt P33261); assay: qHTS Assay for Inhibitors and Substrates of Cytochrome P450 2C19 (AID 899); further: nearly all actives have a fitted effect of over 60% in size; further: potency means the concentration at half of the fitted maximal effect
In short: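 Luminescent read-out of luciferin formed from Luciferin-H EGE (10uM, equal to KM). Enzyme 5nM in 50mM KPO4; compound added, 10 min at 37C, then NADPH regenerating system for 60 min at 37C. Full inhibition defined by 57uM ketoconazole.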

[12] = molecular target: Cytochrome P450 2C9 (Homo sapiens) (UniProt P11712); assay: qHTS Assay for Inhibitors and Substrates of Cytochrome P450 2C9 (AID 883); further: nearly all actives have a fitted effect of over 60% in size; further: potency means the concentration at half of the fitted maximal effect
In short: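 10nM CYP2C9 + 100uM Luciferin-H (=KM), 25mM KPO4; cpd 10 min 37C; NADPH regen, 60 min 37C; stop/detect with P450 Glo-Buffer 20 min; luminescence. Norm. to 57uM sulphaphenazole as full inhibition.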

[13] = molecular target: Cytochrome P450 3A4 (Homo sapiens) (UniProt P08684); assay: qHTS Assay for Inhibitors and Substrates of Cytochrome P450 3A4 (AID 884); further: nearly all actives have a fitted effect of over 50% in size
In short: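 20 nM human CYP3A4 with 25 uM Luciferin-PPXE (at KM) in 200 mM KPO4, preincubated 10 min with compound; NADPH regeneration started a 60 min RT reaction. Luciferin detected by luminescence, normalized to 57 uM ketoconazole as full inhibition.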

[14] = AP1 Signaling Pathway (AID 357; active means well fitted curve in either direction with a large enough effect, not every such curve was filed as active;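 further: ME-180 reporter cells stimulated with EGF at its EC50 level; on the % scale 0 is the no-effect control and ±100 the full control effect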); settings: ME-180 AP-1-bla reporter, EGF-induced, beta-lactamase ratio, 5 h; at 38 µM (top of the series)
In short: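 Modulation of EGF-driven AP-1 transcription was assessed with a beta-lactamase reporter in ME-180 cells. Compound and EC50 EGF were co-incubated 5 hours at 37 °C before 2.5-hour CCF4 loading at room temperature and dual-emission reading.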

[15] = NFAT Signaling Pathway (AID 444; active means well fitted curve in either direction with a large enough effect, not every such curve was filed as active;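 further: carbachol stimulus at about its EC50 of 1 µM final; on the % scale 0 is the no-effect control and ±100 the full control effect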); settings: Jurkat NFAT-bla M1, carbachol, beta-lactamase ratio, 5 h; at 38 µM (top of the series)
In short: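 Jurkat cells with NFAT-driven β-lactamase reporter and co-expressed M1 receptor, stimulated with carbachol (final 1 uM, ~EC50), compound titration, 5 h at 37 °C. CCF4 loaded 1 h at RT; 460/530 nm ratio gave %activity and AC50.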

[16] = molecular target: Guanine nucleotide-binding protein G(i) subunit alpha-1 (Homo sapiens) (UniProt P63096); assay: qHTS Assay for Inhibitors of RGS12 GoLoco Motif Activity (Green Fluorophore) (AID 879);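 further: 0% = labeled peptide with Gαi1 and full inhibition = labeled peptide alone without protein; negative values mean loss of peptide binding seen as reduced polarization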
In short: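 Fluorescence polarization assay: 50 nM Gαi1 with 10 nM FITC-labeled RGS12 GoLoco peptide in 10 mM Tris pH 7.5, 150 mM NaCl, 0.1 mM GDP, 0.05% NP40, 10 min at room temperature with compound.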

[17] = qHTS Assay for Identification of Small Molecule Agonists for Thrombopoietin (TPO) Signaling Pathway (AID 917); further: on the % scale 0 is the no-effect control and ±100 the full control effect
In short: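 Murine Ba/F3 cells expressing human TPO receptor and GPIIb-promoter luciferase, IL-3-starved overnight, given compound plus TPO at 26 pM (EC50). After 24 h at 37 C, 5% CO2, luminescence read.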

[18] = molecular target: Muscarinic acetylcholine receptor M1 (Rattus norvegicus) (UniProt P08482); assay: qHTS Assay for Antagonists of Acetylcholine Muscarinic M1 Receptor: Kinetic Measurement of Intracellular Calcium Response (AID 943); further: nearly all actives have a fitted effect of over 75% in size
In short: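 CHO cells expressing rat M1 receptor, Fluo-4 loaded, preincubated 10 min with compound, then stimulated with EC80 carbachol (100 nM final). Kinetic calcium fluorescence over 4 min; response taken as peak over basal signal.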

[19] = molecular target: Pyruvate kinase (Leishmania mexicana) (UniProt Q27686); assay: qHTS Validation Assay for Inhibitors of Leishmania Mexicana Pyruvate Kinase (AID 945);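 further: 0% = DMSO only neutral control wells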
In short: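 Pyruvate kinase activity of E451W LmPYK (0.2 nM) was followed as ATP output after 1 h at room temperature with 0.5 mM PEP and 0.1 mM ADP, detected by PKLight luminescence.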

[20] = molecular target: Pyruvate kinase PKM (Homo sapiens) (UniProt P14618); assay: qHTS Assay for Activators of Human Muscle Pyruvate Kinase (AID 954; active means well fitted curve in the direction sought with a large enough effect, not every such curve was filed as active;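 further: 0% = uninhibited enzyme and -100% = no enzyme or full thiadiazolimine inhibition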)
In short: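 Enzyme was run at intermediate activity so both inhibitors and activators could be detected. ATP formed from ADP and PEP by 0.1 nM human PKM2 during a 1 h room-temperature incubation was quantified by coupled luciferase luminescence.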

[21] = molecular target: Alpha-galactosidase A (Homo sapiens) (UniProt P06280); assay: Counterscreen for Glucocerebrosidase Inhibitors: qHTS Assay for Human alpha-Galactosidase at pH 4.5 (AID 992); further: 0% is about no effect
In short: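 Read-out is 4-methylumbelliferone fluorescence (365 nm excitation, 440 nm emission) after a pH 10 NaOH/glycine stop. Reactions held 2 nM enzyme and 80 uM substrate at pH 4.5 for 20 min at room temperature.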

[22] = molecular target: alpha-glucosidase (Oryza sativa, rice) (UniProt Q653V4); assay: Counterscreen for Glucocerebrosidase Inhibitors: qHTS Assay for Rice alpha-Glucosidase at pH 5.0 (AID 997);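 further: 0% = full activity with enzyme and -100% = basal without enzyme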
In short: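 Rice alpha-glucosidase (4 nM final) with 400 uM 4-methylumbelliferyl-alpha-D-glucopyranoside in citrate buffer pH 5.0, 20 min at room temperature, stopped at pH 10; fluorescence 365/440 nm, compounds 0.7 nM–77 uM, AC50 from Hill fits.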

[23] = Stat Signaling Pathway (AID 446; active means well fitted curve in either direction with a large enough effect, not every such curve was filed as active); settings: ME-180 (cervical carcinoma) SIE beta-lactamase reporter, IL-6 stimulated, 5 h; at 38 µM (top of the series)
In short: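 IL-6/STAT signaling read in ME-180 cells via an SIE beta-lactamase reporter. Stimulus was 40 pM IL-6 (its AC50) for 5 hrs, so both activation and inhibition register.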

Chain of Cytochrome P450 2C9 (Homo sapiens) (P11712 whole entry, looked up): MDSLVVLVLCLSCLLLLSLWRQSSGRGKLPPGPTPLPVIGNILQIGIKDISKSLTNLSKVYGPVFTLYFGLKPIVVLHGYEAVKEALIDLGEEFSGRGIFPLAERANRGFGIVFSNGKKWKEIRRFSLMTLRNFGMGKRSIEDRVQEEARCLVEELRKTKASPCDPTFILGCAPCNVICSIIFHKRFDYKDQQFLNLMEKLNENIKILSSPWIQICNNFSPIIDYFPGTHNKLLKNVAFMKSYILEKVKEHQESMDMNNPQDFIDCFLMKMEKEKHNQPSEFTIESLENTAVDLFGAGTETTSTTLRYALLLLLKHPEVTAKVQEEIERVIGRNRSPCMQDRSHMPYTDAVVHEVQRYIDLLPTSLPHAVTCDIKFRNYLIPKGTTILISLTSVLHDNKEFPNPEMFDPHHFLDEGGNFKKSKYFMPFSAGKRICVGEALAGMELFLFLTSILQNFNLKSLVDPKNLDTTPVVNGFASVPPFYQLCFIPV
Chain of Glucocorticoid receptor (Homo sapiens) (P04150 whole entry, looked up, the tested form may be a part): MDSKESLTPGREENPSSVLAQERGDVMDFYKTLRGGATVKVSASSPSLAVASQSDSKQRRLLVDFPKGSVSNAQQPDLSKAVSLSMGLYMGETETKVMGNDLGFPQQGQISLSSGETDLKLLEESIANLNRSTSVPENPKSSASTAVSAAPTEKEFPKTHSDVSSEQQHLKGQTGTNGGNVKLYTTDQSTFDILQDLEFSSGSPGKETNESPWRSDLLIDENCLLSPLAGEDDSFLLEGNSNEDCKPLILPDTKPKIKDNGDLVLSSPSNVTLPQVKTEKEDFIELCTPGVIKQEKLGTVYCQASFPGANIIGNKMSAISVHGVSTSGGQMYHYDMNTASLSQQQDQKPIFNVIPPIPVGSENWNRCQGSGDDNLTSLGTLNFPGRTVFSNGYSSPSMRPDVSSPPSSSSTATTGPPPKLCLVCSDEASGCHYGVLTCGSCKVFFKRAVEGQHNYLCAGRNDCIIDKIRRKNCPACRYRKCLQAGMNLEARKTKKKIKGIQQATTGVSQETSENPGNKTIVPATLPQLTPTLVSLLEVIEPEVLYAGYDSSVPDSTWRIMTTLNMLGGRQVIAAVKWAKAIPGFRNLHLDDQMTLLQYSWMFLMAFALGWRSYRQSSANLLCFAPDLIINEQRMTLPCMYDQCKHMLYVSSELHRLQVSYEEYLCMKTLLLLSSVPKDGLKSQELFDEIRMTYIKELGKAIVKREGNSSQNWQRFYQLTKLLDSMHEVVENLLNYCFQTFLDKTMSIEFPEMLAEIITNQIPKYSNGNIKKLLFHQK
Chain of Ubiquitin carboxyl-terminal hydrolase 1 (Homo sapiens) (O94782 whole entry, looked up): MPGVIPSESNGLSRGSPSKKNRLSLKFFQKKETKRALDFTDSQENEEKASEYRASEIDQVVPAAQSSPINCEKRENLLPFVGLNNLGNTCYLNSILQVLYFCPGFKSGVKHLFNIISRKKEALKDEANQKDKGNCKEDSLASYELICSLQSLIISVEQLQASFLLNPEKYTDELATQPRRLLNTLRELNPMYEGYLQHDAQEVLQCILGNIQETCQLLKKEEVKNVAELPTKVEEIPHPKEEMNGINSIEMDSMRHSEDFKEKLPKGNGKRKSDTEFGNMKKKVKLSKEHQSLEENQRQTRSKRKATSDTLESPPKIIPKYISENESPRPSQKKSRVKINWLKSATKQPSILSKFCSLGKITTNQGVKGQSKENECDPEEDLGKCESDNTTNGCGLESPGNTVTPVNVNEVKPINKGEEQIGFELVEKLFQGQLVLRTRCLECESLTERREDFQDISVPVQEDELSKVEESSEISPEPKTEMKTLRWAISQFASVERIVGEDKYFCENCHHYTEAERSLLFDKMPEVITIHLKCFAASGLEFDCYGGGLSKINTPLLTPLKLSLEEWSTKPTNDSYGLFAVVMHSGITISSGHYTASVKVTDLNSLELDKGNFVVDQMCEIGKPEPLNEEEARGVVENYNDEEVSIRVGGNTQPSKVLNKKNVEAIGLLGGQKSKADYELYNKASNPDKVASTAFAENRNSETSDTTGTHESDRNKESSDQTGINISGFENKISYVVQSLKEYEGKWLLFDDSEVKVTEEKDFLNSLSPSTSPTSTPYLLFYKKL
Chain of 3',5'-cyclic-AMP phosphodiesterase 4B (Homo sapiens) (Q07343 whole entry, looked up): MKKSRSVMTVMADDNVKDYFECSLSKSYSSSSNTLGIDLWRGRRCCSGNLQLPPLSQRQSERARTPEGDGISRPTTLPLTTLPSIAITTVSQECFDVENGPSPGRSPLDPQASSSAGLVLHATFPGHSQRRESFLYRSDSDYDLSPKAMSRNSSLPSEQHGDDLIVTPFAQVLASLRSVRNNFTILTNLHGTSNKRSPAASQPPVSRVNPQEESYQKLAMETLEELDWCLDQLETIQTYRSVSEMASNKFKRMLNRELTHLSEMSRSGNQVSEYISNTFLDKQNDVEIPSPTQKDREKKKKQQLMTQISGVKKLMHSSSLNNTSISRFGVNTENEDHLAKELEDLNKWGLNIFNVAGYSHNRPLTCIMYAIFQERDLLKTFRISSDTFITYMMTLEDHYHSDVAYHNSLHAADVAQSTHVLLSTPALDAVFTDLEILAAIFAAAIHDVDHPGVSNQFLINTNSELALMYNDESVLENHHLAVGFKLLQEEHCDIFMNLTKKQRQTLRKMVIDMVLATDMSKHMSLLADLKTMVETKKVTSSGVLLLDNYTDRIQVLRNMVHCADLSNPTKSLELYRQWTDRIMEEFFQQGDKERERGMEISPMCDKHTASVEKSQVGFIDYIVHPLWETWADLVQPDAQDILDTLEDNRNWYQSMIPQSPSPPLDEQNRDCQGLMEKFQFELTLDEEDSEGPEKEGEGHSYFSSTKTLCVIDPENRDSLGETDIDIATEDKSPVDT
Chain of Cytochrome P450 1A2 (Homo sapiens) (P05177 whole entry, looked up): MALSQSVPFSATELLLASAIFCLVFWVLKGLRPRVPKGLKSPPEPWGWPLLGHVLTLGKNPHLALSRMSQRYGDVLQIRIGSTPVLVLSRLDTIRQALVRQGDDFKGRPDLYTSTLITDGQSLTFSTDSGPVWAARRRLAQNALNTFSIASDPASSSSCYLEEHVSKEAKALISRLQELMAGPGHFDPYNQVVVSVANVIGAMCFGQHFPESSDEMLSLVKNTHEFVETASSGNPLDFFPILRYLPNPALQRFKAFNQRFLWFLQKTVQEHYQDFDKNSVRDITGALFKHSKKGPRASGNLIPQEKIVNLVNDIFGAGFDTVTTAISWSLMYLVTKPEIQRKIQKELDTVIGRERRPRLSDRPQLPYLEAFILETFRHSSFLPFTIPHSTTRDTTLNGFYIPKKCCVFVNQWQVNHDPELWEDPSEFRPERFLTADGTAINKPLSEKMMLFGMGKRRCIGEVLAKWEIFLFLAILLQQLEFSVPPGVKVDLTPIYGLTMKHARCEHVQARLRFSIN
Chain of DNA dC->dU-editing enzyme APOBEC-3G (Homo sapiens) (Q9HC16 whole entry, looked up): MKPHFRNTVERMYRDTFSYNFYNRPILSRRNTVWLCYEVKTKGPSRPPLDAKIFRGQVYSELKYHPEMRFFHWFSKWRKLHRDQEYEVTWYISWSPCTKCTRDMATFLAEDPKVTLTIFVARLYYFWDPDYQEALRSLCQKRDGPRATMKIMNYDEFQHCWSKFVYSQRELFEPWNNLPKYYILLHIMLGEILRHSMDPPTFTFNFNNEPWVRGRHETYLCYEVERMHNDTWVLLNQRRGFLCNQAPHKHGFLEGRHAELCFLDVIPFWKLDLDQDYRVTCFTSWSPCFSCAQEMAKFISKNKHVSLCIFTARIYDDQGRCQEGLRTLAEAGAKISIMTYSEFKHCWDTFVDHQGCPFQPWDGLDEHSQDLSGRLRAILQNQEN
Chain of Cytochrome P450 3A4 (Homo sapiens) (P08684 whole entry, looked up): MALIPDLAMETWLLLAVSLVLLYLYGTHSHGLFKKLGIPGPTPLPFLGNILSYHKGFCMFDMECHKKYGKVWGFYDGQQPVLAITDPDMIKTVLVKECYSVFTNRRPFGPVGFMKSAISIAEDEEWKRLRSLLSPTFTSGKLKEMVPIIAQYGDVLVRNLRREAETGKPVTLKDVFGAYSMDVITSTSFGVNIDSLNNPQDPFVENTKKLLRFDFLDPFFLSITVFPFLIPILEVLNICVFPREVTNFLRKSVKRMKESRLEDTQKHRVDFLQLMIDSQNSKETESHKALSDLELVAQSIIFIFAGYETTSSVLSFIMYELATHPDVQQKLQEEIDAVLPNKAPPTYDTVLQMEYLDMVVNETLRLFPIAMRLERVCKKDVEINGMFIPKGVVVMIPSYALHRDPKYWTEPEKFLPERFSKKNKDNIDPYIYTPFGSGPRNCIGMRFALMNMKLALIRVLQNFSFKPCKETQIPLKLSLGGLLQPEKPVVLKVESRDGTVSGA
Chain of Cytochrome P450 2D6 (Homo sapiens) (P10635 whole entry, looked up): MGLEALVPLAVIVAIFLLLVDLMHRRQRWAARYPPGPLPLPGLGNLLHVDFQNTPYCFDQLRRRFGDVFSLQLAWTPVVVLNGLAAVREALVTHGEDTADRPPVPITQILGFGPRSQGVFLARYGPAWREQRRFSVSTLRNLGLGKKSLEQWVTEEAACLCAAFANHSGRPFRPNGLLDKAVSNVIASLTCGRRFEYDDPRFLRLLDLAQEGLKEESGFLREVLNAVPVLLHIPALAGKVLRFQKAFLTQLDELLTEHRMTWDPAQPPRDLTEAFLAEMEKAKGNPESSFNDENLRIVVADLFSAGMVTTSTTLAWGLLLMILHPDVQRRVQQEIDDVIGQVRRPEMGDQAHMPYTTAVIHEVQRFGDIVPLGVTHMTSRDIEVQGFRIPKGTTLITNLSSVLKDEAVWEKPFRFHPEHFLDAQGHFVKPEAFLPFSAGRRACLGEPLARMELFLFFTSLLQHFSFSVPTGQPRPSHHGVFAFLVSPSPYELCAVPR

CCCCN1CCC[C@@H]1CNC(=O)c1cc(C#N)c2ccccc2c1OC
inactive: Potency [1] > 46 µM | Potency [2] > 46 µM | Potency [3] | Potency [4] | Potency [5] | Potency [6] | Potency [7]

OC[C@@H]1O[C@@H](n2cnc3c(NC4CCCC4)ncnc32)[C@H](O)[C@H]1O
inactive: Potency [8] | Potency [1] > 46 µM | Potency [2] > 46 µM | Potency [3] | Potency [5] | Potency [6] | Potency [7]

OCCNCCCOc1cccc(Cl)c1Cl
active: Potency [8] 0.2 µM | Potency [10] 0.158 µM | Potency [11] 3.98 µM
inactive: Potency [1] > 46 µM | Potency [2] > 46 µM | Potency [3] | Potency [9] | Potency [5] | Potency [6] | Potency [7]

CN(CCc1ccc(Cl)c(Cl)c1)C[C@@H](O)COc1ccc(NS(C)(=O)=O)cc1
active: Potency [8] 15.8 µM | Potency [12] 2.51 µM | Potency [11] 2 µM
inactive: Potency [1] > 46 µM | Potency [2] > 46 µM | Potency [3] | Potency [9] | Potency [6] | Potency [7]

O=S(c1ccccc1)c1ccc2nnnn2n1 (configuration not stated)
inactive: Potency [3] | outcome [12] | outcome [13] | outcome [9] | outcome [11] | Potency [6] | Potency [7]
active: outcome [8]

C[C@@]1(C(=O)O)NCCc2cc(O)c(O)cc21
inactive: Potency [8] | Potency [1] > 46 µM | Potency [2] > 46 µM | Potency [4] | Potency [9] | Potency [6]
active: Potency [5] 56.2 µM | Potency [7] 11.9 µM

NS(=O)(=O)c1cc2c(cc1Cl)N[C@@H]([C@@H]1C[C@@H]3C=C[C@H]1C3)NS2(=O)=O
inactive: activity change, negative = inhibition [14] -0.109% | Potency [8] | activity change, negative = inhibition [15] 4.22% | Potency [1] > 46 µM | Potency [2] > 46 µM | Potency [3] | Potency [4] | outcome [16] | Potency [17] | Potency [18] | Potency [19] | outcome [20] | outcome [21] | outcome [22] | Potency [6] | Potency [7]

COc1cc2nc(N3CCN(C(=O)[C@H]4CCCO4)CC3)nc(N)c2cc1OC
inactive: activity change, negative = inhibition [14] 14.3% | Potency [8] | activity change, negative = inhibition [15] -4.26% | activity, negative = inhibition [23] 7.77% | Potency [1] > 46 µM | Potency [2] > 46 µM | Potency [3] | outcome [16] | Potency [12] | Potency [10] | Potency [11] | Potency [19] | outcome [20] | outcome [21] | outcome [22] | Potency [6]
active: Potency [7] 26.7 µM
